Assay outcomes as filed in PubChem BioAssay.
GalR3 antag – blocks the human galanin receptor 3 | O60755 | HEK293 GalR3-CNG cAMP membrane potential fluorescence; galR3 body fused to GalR1 C-terminus | inhibition, % at 3 µM | hit rate 0.44% among 360,000 | AID 651719;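 active = inhibition above the screen-wide average plus 3 SD, cut at about 13% in these data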;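 note: forskolin and galanin both at EC90 stimulate the cells; cAMP rise reported by CNG channel membrane potential dye signal; 0% = forskolin plus galanin with DMSO and 100% = forskolin alone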
SRC1 inh – inhibits human SRC1 coactivator. Q15788. HEK293 GAL4-SRC1 luciferase reporter, luminescence. inhibition, % at 3.6 µM. hit rate 0.12% among 360,000. AID 588354;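 active = inhibition above the campaign mean plus 3 SD, with each screening campaign given its own cutoff, cut at about 60% in these data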;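 note: 0% = DMSO treated cells and 100% = gossypol at 36 µM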
SRC2 inh – human SRC2 (NCOA2) inhibition. AID 651957. HEK293 GAL4-SRC2 luciferase reporter, luminescence. hit rate 0.17% among 370,000. Q15596. inhibition, % at 9 µM;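 active = inhibition above the mean inhibition of all tested compounds plus 3 SD, set per campaign, cut at about 52% in these data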;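 note: 0% = DMSO treated cells and 100% = cells given Gossypol at 36 µM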
Target sequence (Q15596 whole entry, looked up, the tested form may be a part): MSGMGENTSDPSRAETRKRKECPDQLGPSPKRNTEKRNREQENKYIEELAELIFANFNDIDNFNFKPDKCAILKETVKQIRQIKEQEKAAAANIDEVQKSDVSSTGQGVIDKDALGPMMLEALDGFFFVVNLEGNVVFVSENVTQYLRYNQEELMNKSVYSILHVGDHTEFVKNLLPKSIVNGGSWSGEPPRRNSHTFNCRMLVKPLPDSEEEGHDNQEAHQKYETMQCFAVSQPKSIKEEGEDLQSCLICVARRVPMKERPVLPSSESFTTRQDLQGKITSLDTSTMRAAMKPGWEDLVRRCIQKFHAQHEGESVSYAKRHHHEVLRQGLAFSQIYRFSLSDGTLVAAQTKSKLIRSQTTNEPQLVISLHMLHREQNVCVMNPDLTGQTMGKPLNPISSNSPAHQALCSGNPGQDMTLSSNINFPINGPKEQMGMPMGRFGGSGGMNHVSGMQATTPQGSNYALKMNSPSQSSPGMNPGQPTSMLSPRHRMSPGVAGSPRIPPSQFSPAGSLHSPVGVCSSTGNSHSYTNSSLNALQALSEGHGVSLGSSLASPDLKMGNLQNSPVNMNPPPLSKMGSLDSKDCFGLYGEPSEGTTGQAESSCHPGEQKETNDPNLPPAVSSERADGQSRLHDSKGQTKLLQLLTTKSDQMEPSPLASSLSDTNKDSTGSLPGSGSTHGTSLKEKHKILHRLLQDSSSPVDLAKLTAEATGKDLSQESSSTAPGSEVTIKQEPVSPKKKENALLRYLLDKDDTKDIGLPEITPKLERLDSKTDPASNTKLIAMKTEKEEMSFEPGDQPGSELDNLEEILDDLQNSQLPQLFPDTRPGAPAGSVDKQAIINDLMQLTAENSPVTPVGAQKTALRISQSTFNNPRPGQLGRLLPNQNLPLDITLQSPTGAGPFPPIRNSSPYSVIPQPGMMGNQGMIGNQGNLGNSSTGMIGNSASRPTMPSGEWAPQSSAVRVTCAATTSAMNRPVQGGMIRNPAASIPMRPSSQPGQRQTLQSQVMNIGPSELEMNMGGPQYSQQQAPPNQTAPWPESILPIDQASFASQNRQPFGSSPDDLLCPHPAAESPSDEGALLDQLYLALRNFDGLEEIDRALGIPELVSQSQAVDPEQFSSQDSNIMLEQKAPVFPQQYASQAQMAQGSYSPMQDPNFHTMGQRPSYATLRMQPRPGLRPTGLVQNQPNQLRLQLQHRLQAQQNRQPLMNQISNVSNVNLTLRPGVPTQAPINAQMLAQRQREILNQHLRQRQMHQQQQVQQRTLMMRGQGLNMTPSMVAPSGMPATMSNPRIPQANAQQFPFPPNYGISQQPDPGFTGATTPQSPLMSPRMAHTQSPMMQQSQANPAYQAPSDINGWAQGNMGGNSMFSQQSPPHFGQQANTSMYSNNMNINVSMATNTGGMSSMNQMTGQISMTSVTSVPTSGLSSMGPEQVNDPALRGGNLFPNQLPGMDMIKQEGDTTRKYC
COUP-TFII inh – NR2F2 (human) inhibition, primary screen; P24468; HEK293T NGFI-A luciferase reporter, luminescence; inhibition, % at 8.6 µM; hit rate 0.7% among 370,000;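 active = inhibition above a per-plate cutoff, mean inhibition of test wells between control levels plus 3 SD, cut at about 38% in these data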;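 note: cells cotransfected with COUP-TFII expression vector driving the NGFI-A reporter; 0% = median of COUP-TF2 test wells and 100% = reporter-only cells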
NCOA3 inh – human NCOA3 inhibition; HEK293 GAL4-SRC3 luciferase reporter, luminescence; inhibition, % at 3.6 µM; hit rate 0.17% among 360,000;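 active = inhibition above a per-campaign cutoff, the mean of all compounds plus 3 SD, cut at about 60% in these data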;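 note: 0% = DMSO-treated cells and 100% = gossypol-treated cells at 36 µM; higher means less SRC3-driven luciferase light from the GAL4 reporter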
NR5A2 inv ag – suppresses constitutive activity of human LRH-1; O00482; AID 602396; HEK293T StAR-luciferase reporter, LRH-1 transfected, 24 h; inhibition, % at 3.6 µM; hit rate 0.13% among 360,000;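 active = inhibition above the mean inhibition of all tested compounds plus 3 SD, cut at about 73% in these data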;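 note: 0% = DMSO wells and 100% = reporter-only cells lacking LRH-1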
Gal4-VP16 ctr – inhibits VP16 reporter, flagging COUP-TFII antagonist hits; shares compounds with COUP-TFII inh; HEK293 Gal4-VP16 luciferase reporter, luminescence; inhibition, % at 8.5 µM; hit rate 25% among 2,500; AID 687007; in the data active = inhibition above about 13%
COUP-TFII conf – confirmation of human COUP-TFII (NR2F2) inhibitors. shares compounds with COUP-TFII inh. HEK293 NGFI-A luciferase reporter, luminescence. inhibition, % at 8.5 µM. hit rate 45% among 2,500;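 active = mean inhibition over three repeats above a set limit taken from the earlier primary screen, cut at about 38% in these data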;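 note: 100% = cells given the luciferase reporter alone without the COUP-TF2 vector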
An asterisk follows results filed as active; nt = no result given. Most compounds without a hit are left out; they make up all but 1.1% or so of the library.

SMILES	GalR3 antag	SRC1 inh	SRC2 inh	COUP-TFII inh	NCOA3 inh	NR5A2 inv ag	Gal4-VP16 ctr	COUP-TFII conf
CCOC(=O)[C@@]12CN(C(=O)OC(C)(C)C)CC=C1N(Cc1ccc(OC)cc1)C(=O)[C@H]2CC(=O)N1CCN(C(=O)C2CC2)CC1	nt	nt	2	-14	nt	nt	nt	nt
CCCCCCn1ccc(=N)cc1	2	-7	-1	76*	-17	35	4	50*
COc1cc(C(=O)N2CCN(c3ncnc4sc(C)c(C)c34)CC2)cc(OC)c1OC	-1	13	-5	48*	9	34	8	48*
O=C(Nc1ccc(Cl)c(Cl)c1)c1cccc(S(=O)(=O)NCc2cccnc2)c1	5	25	16	53*	23	29	0	30
C[n+]1ccc(/C=C/c2c[nH]c3ccc(F)cc23)cc1	-7	18	-9	38*	-8	15	5	24
COC(=O)[C@H](C(C)C)N(CCCc1cn(Cc2ccccc2)nn1)S(=O)(=O)c1ccccc1Br	nt	nt	-8	2	nt	nt	nt	nt
Cc1ccccc1NCC(=O)N/N=C/c1ccc[nH]1	nt	nt	nt	-6	nt	nt	nt	nt
O=[N+]([O-])c1ccc(Sc2cccc[n+]2[O-])c2nonc12	-6	89*	93*	101*	84*	90*	96*	105*
Cc1ccc[n+](CC(=O)Nc2cc(C(F)(F)F)ccc2Cl)c1	-4	-5	-5	7	3	-12	nt	nt
Cc1cc(SCC(=O)c2ccccc2)n2nc(C)nc2n1	-4	-2	3	45*	-7	21	13*	32
COc1ccc(C2CC(O)(c3ccccc3)Oc3cc(OC)c(OC)c(OC)c32)cc1 (stereo unspecified)	-3	-9	-16	8	9	1	nt	nt
O=C(Nc1nc(OCC(F)(F)F)cnc1/C=C\c1ccccc1)c1ccccc1	-6	-22	-26	4	4	-4	nt	nt
O=C(COc1ccc(Cl)cc1)Nc1ccc(N2CCN(C(=O)c3ccco3)CC2)cc1	-10	12	5	52*	24	11	-1	35
O=C(CCN1C(=O)/C(=C/c2ccccc2Cl)SC1=S)Nc1ccccc1C(=O)O	-8	-22	8	-7	4	4	nt	nt
CN(c1ccccc1)S(=O)(=O)c1ccc(C(=O)Nc2cccc(S(=O)(=O)N3CCOCC3)c2)cc1	-5	19	8	56*	12	20	0	43*
C[C@@H]1CN([C@@H](C)CO)C(=O)c2cccc(NC(=O)Nc3cccc4ccccc34)c2O[C@H]1CN(C)S(=O)(=O)c1ccc(Cl)cc1	nt	nt	nt	7	nt	nt	nt	nt
CCCCC(=O)c1ccc(O)cc1O	2	-28	-23	103*	9	-7	-10	4
N#Cc1ccc(OCC(=O)OCC(=O)Nc2sccc2C(N)=O)cc1	-6	-26	-4	-7	-4	4	nt	nt
COCCOC1CCN(C(=O)c2cc(COc3ccc(-n4cncn4)cc3)on2)CC1	-3	-9	5	3	13	7	nt	nt
Cc1cccc(OCCCC(=O)Nc2ccc(Cl)c(S(=O)(=O)N3CCOCC3)c2)c1	-2	-12	-21	39*	28	18	11	39*
CC1(C(=O)NCc2ccc(F)c(F)c2)Cc2c(-c3cccc(C(F)(F)F)c3)ccnc2O1 (stereo unspecified)	-7	0	-8	8	14	-9	nt	nt
CCCN(c1ccc(OCC)cc1)c1ncnc2nc[nH]c12	-2	23	25	2	24	1	nt	nt
COc1ccc(C(=O)NC(C)c2nc3ccccc3n2C)cc1OC (stereo unspecified)	-2	19	-38	-1	7	0	nt	nt
NCCCCCc1nnc(SCc2ccccc2Cl)o1	-4	-5	59*	55*	18	17	42*	31
